Screening results (PubChem BioAssay)
PrPC TRFRET – cell surface PrPC inhibition, primary TR-FRET screen | P04156 | TR-FRET read-out | inhibition, % at 13.8 µM | 370,000 compounds, 0.43% hits; in the data active = inhibition above about 24%; note: 0% = median of the test wells and 100% = reference compound wells
SSB-PriA inh – inhibitors of Klebsiella pneumoniae PriA binding to SSB C-terminal tail | AID 1272365 | AlphaScreen SSBct-PriA binding, biotinylated peptide | inhibition, % at 33 µM | 430,000 compounds, 0.6% hits; in the data active = inhibition mostly above about 37%, no sharp cut-off; inactive = mostly below about 20%;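 note: plate controls were negative control peptide for no effect and reference peptide for full effect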
Vc quorum ag – induces V. cholerae light production without autoinducers. V. cholerae BH1578 lux reporter, luminescence, 6 h. activation, % at 18.7 µM. 350,000 compounds, 0.16% hits. AID 588436; in the data active = activation mostly above about 9.7%, no sharp cut-off; inconclusive = no clear call, values can overlap the other calls; inactive = mostly below about 3.7%
PrP UTR inh – inhibition of PrP 5' UTR reporter expression; cell-based PrP 5' UTR mRNA reporter, plate reader; inhibition, % (test concentration not listed); 340,000 compounds, 0.35% hits; in the data active = inhibition above about 52%; note: 0 = median of the neutral control wells
FadD28 binding – blocks FadD28 binding to the bisubstrate probe. 360,000 compounds, 0.22% hits. fluorescence polarization. inhibition, % at 12.5 µM. AID 588549; in the data active = inhibition above about 8.5%, passing the limit was not always enough; inconclusive = no clear call, values can overlap the other calls
* marks the source's active call; other numbers are inactive results; i = inactive; u = inconclusive; x = not tested or not shown; ! = not active in a repeat. Sampled rows, rich in hits. Any-hit rate of the full collection: about 1.4%.

SMILES | PrPC TRFRET | SSB-PriA inh | Vc quorum ag | PrP UTR inh | FadD28 binding
COc1ccc(Cn2c(O)c(/C=N/NC(=O)c3cccnc3)c3ccccc3c2=O)cc1 | 5 | x | x | -13 | 14*
NS(=O)(=O)c1ccc(CCNC(=O)c2cc(-c3ccc(Br)cc3)nc3ccccc23)cc1 | 2 | 3 | i | -15 | -2
N#CC1=C2SCN(Cc3ccccc3)CN2C(=O)CC1c1ccc2c(c1)OCO2 (stereo unspecified) | 1 | -9 | 0 | -31 | 0
O=C(NC1CC1)C(=O)c1c(-c2ccccc2)[nH]c2ccccc12 | -9 | -3 | 0 | -36 | -1
CC(=O)Nc1cccc(NC(=S)Nc2cccc3ccccc23)c1 | 11 | 20 | i | -37 | -3
CCOc1ccc(-c2cccc(NC(=O)Cc3ccc(F)cc3)c2)nn1 | x | -4 | x | x | x
Cc1noc(C)c1S(=O)(=O)N1CCC[C@H](Cc2nc(C3CC3)no2)C1 | x | -11 | x | x | x
O=C(CCn1cnc2ccccc2c1=O)NCc1ccnc(-c2cccs2)c1 | x | -5 | x | x | x
COc1ccccc1-c1csc(/C(C#N)=C2\C=CC=CN2C)n1 | x | 70* | x | x | x
CN(C)C/C=C/C(=O)Nc1cccc(-c2c[nH]c3ncnc(Oc4ccc(NC(=O)CC(=O)Nc5ccc(F)cc5)cc4F)c23)c1 | x | 28 | i | -6 | 19*
COc1cc(/C=C2\SC(=S)N(NC(=O)c3ccc(O)c(OC)c3)C2=O)ccc1O | -3 | 4 | 0 | -15 | 16*
COc1ccc(OC)c(S(=O)(=O)Cc2nc(-c3ccc4c(c3)OCO4)no2)c1 | x | -15 | x | x | x
O=C(CCn1cnc2ccccc2c1=O)Nc1cccc(Cl)c1 | -1 | -2 | 0 | -9 | -2
CCCCC(=O)Nc1sc2c(c1C(N)=O)CCN(C(C)=O)C2 | x | -13 | x | x | x
CC(C)Sc1ccc(CC(=O)N2CCN(c3ccc(-n4cncn4)nn3)CC2)cc1 | x | -4 | x | x | x
N#Cc1nc(-c2ccc(OCc3ccc(Cl)cc3)cc2)oc1N1CCC(C(N)=O)CC1 | 5 | -4 | 5 | -23 | 1
COc1cccc(-c2csc(=Nc3ccc(Cl)cc3)n2N2CCOCC2)c1 | x | 68* | x | x | x
O=C(CCc1ccccc1Br)N1CC(S(=O)(=O)C2CCCCC2)C1 | x | -11 | x | x | x
CC1=C(SCCC#N)S/C(=C2\SC(C)=C(SCCC#N)S2)S1 | -5 | 54* | -5 | -16 | -3
Oc1c(C(Nc2nc3ccccc3s2)c2ccco2)ccc2cccnc12 (stereo unspecified) | 25* | 14 | i | 3 | -4
Cc1ccc(NC(=O)Nc2sc(=S)n(C)c2C)cc1 | x | -4 | 0 | -24 | 11*
O=C(c1c[nH]c2ccccc12)N1CCC(CSCc2ccco2)CC1 | x | 35* | x | x | x
N#Cc1nc(-c2ccc(Cl)cc2)oc1N1CCCCC1 | -4 | 65* | 1 | -2 | 0
O=Cc1cnc(-c2ccccn2)nc1 | x | 106* | x | x | x
Cc1csc(NC(=O)CSc2nnc(NC(=O)NC(C)(C)C)s2)n1 | -1 | -5 | i | -12 | 12*
SMILES | PrPC TRFRET | SSB-PriA inh | Vc quorum ag | PrP UTR inh | FadD28 binding
Cc1ccc(SCCC(=O)Nc2ccc3sccc3c2)cc1 | x | -14 | x | x | x
O=S(=O)(Nc1nc2c(s1)CCCC2)c1ccc2ccccc2c1 | 3 | -5 | 17* | -20 | 0
CN1CCN(C(=O)CSc2cccc3cccnc23)CC1 | x | 69 | x | x | x
O=C(Nc1ccc(F)cc1)Nc1ccc(CN2CCN(c3ccccn3)CC2)cc1 | x | 1 | x | x | x
CCOc1ccc(NC(=O)CN(C)C(=O)c2ccc(OCc3ccccc3)c(OC)c2)cc1OCC | 8 | 42* | i | -25 | -2
COc1ccc(-n2nnnc2SCC(=O)c2ccc(O)c(O)c2)cc1 | 4 | 6 | i | -19 | 12*
C#CCn1c(=NC(=O)c2ccc(Cl)s2)sc2cc(S(N)(=O)=O)ccc21 | x | -1 | x | x | x
O=C(NCC(c1cccnc1)N1CCN(c2ccc(F)cc2)CC1)c1ccc2c(c1)OCO2 (stereo unspecified) | 4 | 5 | i | -19 | -2
O=C(N/N=C\c1cc(Br)ccc1O)C(=O)N/N=C\c1cc(Br)ccc1O | x | -3 | x | x | x
CC(C)(C)NC(=O)C(=O)Nc1nc(-c2ccccn2)cs1 | x | 101* | x | x | x
Cc1ccc(S(=O)(=O)N2C(=O)CCC2C(=O)Nc2ccc3c(c2)OCCO3)cc1 (stereo unspecified) | 4 | 96* | 0 | -14 | -3
CCCC(=O)Nc1nc(C)c(-c2csc(Nc3cc(OC)ccc3OC)n2)s1 | 2 | 17 | 1 | -6 | 1
CCN(c1ccccc1)C1SC(=O)N(CCN2C(=O)S/C(=C/c3ccccc3)C2=O)C1=O (stereo unspecified) | x | 7 | x | x | x
Nc1nc2ccc(C(=O)NCCO)cc2s1 | x | 81* | x | x | x
Nn1c(-c2ccccc2)n[nH]c1=S | x | 5 | x | x | x
O=C(/C=C/c1ccccc1)Nc1nc(-c2ccccn2)cs1 | x | 15 | x | x | x
COCCCNc1c2c3c(cccc3[nH]c1=O)C(=O)c1ccccc1-2 | -33 | 10 | 0 | 3 | 58*
Cc1ccc(NC(=O)CSc2n[nH]c(-c3ccccn3)n2)cc1 | 5 | 97* | 0 | -3 | 2
CC=CC(C)=CC(C)C(=O)CC(O)CC1CC(=O)NC(=O)C1 (stereo unspecified) | 46* | x | i | x | -1
Cn1cccc1CN(Cc1cccs1)C(=O)c1cccc(C(F)(F)F)c1 | x | -2 | x | x | x
Cc1ccc(S(=O)(=O)NCC2CCN(Cc3ccco3)CC2)c(C)c1 | x | -9 | x | x | x
C(=C\c1ccccc1)/CSc1nnc(-c2ccccn2)n1Cc1ccco1 | -10 | 68* | x | -20 | -2
COc1ccc(-c2nc(C#N)c(N3CCCCC3)o2)cc1 | 10 | 50* | -1 | -4 | x
NC(=O)NC(=O)CC1SC(=NN=C2CSC(=O)N2)NC1=O (stereo unspecified) | x | 74* | x | x | x
O=C(CN1C(=O)NC2(CCOc3ccccc32)C1=O)Nc1nc(-c2ccccn2)cs1 (stereo unspecified) | x | 111* | x | x | x
SMILES | PrPC TRFRET | SSB-PriA inh | Vc quorum ag | PrP UTR inh | FadD28 binding
CC(C)Cc1nc2sc3c(c2c(=O)n1N)CC(C(C)C)OC3 (stereo unspecified) | 2 | -3 | 0 | 0 | -4
COc1cnc(-c2ccccn2)nc1Sc1ccccc1Cl | 8 | 83* | -2 | -14 | -6
Cc1cccc(C(=O)NCC(=O)NCC(c2cccs2)N2CCOCC2)c1 (stereo unspecified) | -4 | 6 | -1 | -13 | -1
C=CCNC(=O)Cc1cc(=O)oc2cc(OC)ccc12 | x | -6 | x | x | x
O=C(NCC1CCCO1)c1sc2ccccc2c1Cl (stereo unspecified) | 9 | -24 | 0 | -83 | -1
Nc1c(C(=O)NCc2ccco2)sc(=S)n1Cc1ccccc1 | x | 9 | x | x | x
COc1ccc(C(=O)N2CCCCC2)cc1S(=O)(=O)Nc1cccc(C(=O)O)c1 | 1 | -11 | -2 | -27 | 0
Cc1cc(N)n(-c2ccc(Oc3ccccc3)c(S(=O)(=O)O)c2)n1 | 0 | -16 | i | -25 | 14*
CC(C)(C)c1ccc(S(=O)(=O)Nc2ccc(-c3ccc(NS(=O)(=O)c4ccc(C(C)(C)C)cc4)cc3)cc2)cc1 | x | -11 | x | x | x
COCC(=O)NCc1ccc2c(c1)cc(C)n2C | -9 | -11 | -6 | -1 | 0
CCN1CCN(Cc2ccc(NC(=O)c3cc(NC(=O)C(=O)c4c[nH]c5ccccc45)cc(OC)c3)cc2C(F)(F)F)CC1 | -24 | 14 | 0 | 26 | 66*!
Cc1nc(C(=O)Nc2nc(-c3ccccn3)cs2)c(C(C)C)s1 | x | 68* | x | x | x
O=C(Nc1ccc(-c2ccc(N3CCOCC3)nn2)cc1)c1ccc2c(c1)OCO2 | x | -8 | x | x | x
